Our source for the outcome and AC50 values is PubChem BioAssay (EPA / NIEHS).

Test [1] is described as follows: TOX21_p53_BLA_p3_viability: Viability Assessment in the Tox21 HCT-116 p53 Agonism Beta-lactamase Assay, Phase 3 (AID 2283593).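 Also: cells exposed to compound for 16 h before reading.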 An outline of the steps: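 HCT-116 cells (4000/well) rested 5 h at 37C, then got DMSO compounds by pin tool (217-fold dilution) for 16 h at 37C, 5% CO2. After the bla read, CellTiter-Glo was added and luminescence read at 30 min, room temperature.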

The target in test [2] is Cellular tumor antigen p53 (Homo sapiens) (UniProt P04637). The test can be described thus: TOX21_p53_BLA_p3_ratio: Tox21 HCT-116 p53 Agonism Beta-lactamase Assay, Ratio, Phase 3 (AID 2283596). Put shortly:
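Cells were seeded at 4000/well, rested 5 h at 37C, then dosed with DMSO compound solutions (217-fold dilution) for 16 h. CCF4-AM substrate was loaded for 2 h at room temperature, and the 460/530 nm emission ratio was fitted for gain of signal versus DMSO.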

A short description of test [3]: TOX21_p53_BLA_p4_viability: Viability Assessment in the Tox21 HCT-116 p53 Agonism Beta-lactamase Assay, Phase 4 (AID 2283597).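 Also: hits lower the luminescence signal meaning cytotoxicity.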 An outline of the steps:
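Readout: ATP luminescence (CellTiter-Glo), measured 30 min after reagent addition at RT. The reagent followed a 2 h CCF4-AM incubation, and the cells had been exposed to compound for 16 h at 37C.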

The nature of test [4]: TOX21_p53_BLA_p5_viability: Viability Assessment in the Tox21 HCT-116 p53 Agonism Beta-lactamase Assay, Phase 5 (AID 2283600). Put shortly:
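Workflow: seed 4000 cells per well, wait 5 h, add compounds (DMSO, 217-fold dilution), incubate 16 h, load CCF4-AM 2 h, add CellTiter-Glo, read luminescence after 30 min.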

The target of test [5] is Cellular tumor antigen p53 (Homo sapiens) (UniProt P04637). The test can be described thus: TOX21_p53_BLA_p4_ratio: Tox21 HCT-116 p53 Agonism Beta-lactamase Assay, Ratio, Phase 4 (AID 2283601). Put shortly:
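HCT116 cells carrying an inducible beta-lactamase reporter were plated at 4000 cells/well, rested 5 h, then exposed to compounds in DMSO (217-fold dilution) for 16 h at 37C. CCF4-AM substrate was loaded 2 h at room temperature; 460/530 nm emission ratio scored gain-of-signal versus DMSO.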

Test [6] in a line: Tanguay_ZF_120hpf_MORT_legacy: (Legacy) Oregon State University Tanguay Lab 120 Hour Post-fertilization zebrafish Assay for Mortality (AID 2283633). An outline of the steps: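 5D WT zebrafish, chorion removed 4 hpf; 1 embryo/well from 6 hpf; static exposure to 120 hpf, 28C, dark, sealed. Final DMSO 0.64%. Readout: binary mortality, brightfield, 24 + 120 hpf; DMSO as negative control.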

The nature of test [7]: Tanguay_ZF_120hpf_YSE_legacy: (Legacy) Oregon State University Tanguay Lab 120 Hour Post-fertilization zebrafish Assay for Yolk Sac Edema (AID 2283634).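 As to AC50: actives raise the incidence of yolk sac edema above the DMSO baseline.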 Put shortly: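 Dechorionate (pronase, 4 hpf) → place one 6 hpf embryo per well → static compound exposure, sealed and foil-covered, 28C, to 120 hpf → record yolk sac edema as present or absent. Final DMSO 0.64%.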
A short description of test [8]: Tanguay_ZF_120hpf_AXIS_legacy: (Legacy) Oregon State University Tanguay Lab 120 Hour Post-fertilization zebrafish Assay for Body Axis Malformation (AID 2283635).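 As to AC50: potency for an increased fraction of larvae scored with body axis malformation.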 Put shortly: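 Chorion is removed with pronase at 4 hpf, then single 6 hpf embryos are dosed (final DMSO 0.64%) and held statically at 28C in sealed, foil-covered plates. At 120 hpf body axis malformation is recorded as present or absent.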

Test [9] can be described thus: Tanguay_ZF_120hpf_EYE_legacy: (Legacy) Oregon State University Tanguay Lab 120 Hour Post-fertilization zebrafish Assay for Eye Malformation (AID 2283636). Put shortly: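 Static waterborne exposure of dechorionated zebrafish embryos (strain Tropical 5D), 6 to 120 hpf, sealed plates at 28C, 0.64% DMSO vehicle. Eye malformation is scored as a binary endpoint, with gain of signal analysed relative to DMSO.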

The nature of test [10]: Tanguay_ZF_120hpf_SNOU_legacy: (Legacy) Oregon State University Tanguay Lab 120 Hour Post-fertilization zebrafish Assay for Snout Malformation (AID 2283637). Put shortly: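 Dechorionated zebrafish, individually housed from 6 hpf in covered, sealed wells at 28C with 0.64% DMSO vehicle, were examined at 120 hpf for snout malformation. Responses were binary and analysed positive-direction relative to DMSO.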

The nature of test [11]: Tanguay_ZF_120hpf_JAW_legacy: (Legacy) Oregon State University Tanguay Lab 120 Hour Post-fertilization zebrafish Assay for Jaw Malformation (AID 2283638).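 As to AC50: active means more embryos with jaw malformation than DMSO controls.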 Put shortly:
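Steps: dechorionate 4 hpf embryos (pronase); plate 1/well at 6 hpf; add test chemical, 0.64% DMSO final; seal, cover, hold at 28C statically to 120 hpf; score jaw defect presence/absence microscopically. Dead embryos not scored.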

Test [12] can be described thus: Tanguay_ZF_120hpf_OTIC_legacy: (Legacy) Oregon State University Tanguay Lab 120 Hour Post-fertilization zebrafish Assay for Otic Vesicle Malformation (AID 2283639). Put shortly: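 Brightfield scoring at 120 hpf, binary present/absent; DMSO negative control, 5uM trimethyltin chloride positive control. Static exposure at 28C, final DMSO 0.64% (vol/vol). Dead embryos not scored for malformation.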

The nature of test [13]: Tanguay_ZF_120hpf_PE_legacy: (Legacy) Oregon State University Tanguay Lab 120 Hour Post-fertilization zebrafish Assay for Pericardial Edema (AID 2283640).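 As to AC50: potency for increased incidence of pericardial edema versus DMSO baseline.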 Put shortly: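 Embryos from wild-type 5D adults were staged, then dosed in 0.64% DMSO. They were kept sealed in the dark at 28C until 120 hpf. Pericardial edema was then recorded as present or absent.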
Test [14] in a line: Tanguay_ZF_120hpf_BRAI_legacy: (Legacy) Oregon State University Tanguay Lab 120 Hour Post-fertilization zebrafish Assay for Brain Malformation (AID 2283641). An outline of the steps:
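Wild-type 5D larvae, static waterborne exposure to 120 hpf, 28C, 0.64% v/v DMSO. Brightfield scoring of brain defects, binary; dead embryos excluded. Positive ctrl 5uM trimethyltin chloride.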

Test [15] is described as follows: Tanguay_ZF_120hpf_PFIN_legacy: (Legacy) Oregon State University Tanguay Lab 120 Hour Post-fertilization zebrafish Assay for Pectoral Fin Malformation (AID 2283648).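 Also: each larva judged yes or no for fin defect by brightfield with dead larvae skipped.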 Put shortly:
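Scoring of pectoral fin malformation was binary, made at 120 hpf on larvae exposed statically from 6 hpf after enzymatic chorion removal. Activity was fitted upward relative to DMSO controls at 0.64% (vol/vol).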

A short description of test [16]: Tanguay_ZF_120hpf_CFIN_legacy: (Legacy) Oregon State University Tanguay Lab 120 Hour Post-fertilization zebrafish Assay for Caudal Fin Malformation (AID 2283649). Put shortly:
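Binary presence or absence of caudal fin malformation at 120 hpf, read by brightfield microscopy, with DMSO as baseline. Larvae came from 5D wild-type embryos exposed statically from 6 hpf at 28C after pronase dechorionation.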

Test [17] can be described thus: Tanguay_ZF_120hpf_CIRC_legacy: (Legacy) Oregon State University Tanguay Lab 120 Hour Post-fertilization zebrafish Assay for Circulatory Malformation (AID 2283651). Put shortly: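 Static exposure, 6–120 hpf, 28C, sealed and dark; one dechorionated 5D embryo/well; DMSO 0.64% v/v final. Binary circulation endpoint by brightfield; dead embryos not scored.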
Test [18] in a line: Tanguay_ZF_120hpf_SOMI_legacy: (Legacy) Oregon State University Tanguay Lab 120 Hour Post-fertilization zebrafish Assay for Somite Malformation (AID 2283647). An outline of the steps:
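Read-out: presence or absence of somite malformation in 120 hpf larvae, gain-of-signal relative to DMSO baseline. Embryos lacked chorion (pronase, 4 hpf) and were exposed statically from 6 hpf at 28C; dead larvae not scored.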

Test [19] is described as follows: Tanguay_ZF_120hpf_PIG_legacy: (Legacy) Oregon State University Tanguay Lab 120 Hour Post-fertilization zebrafish Assay for Pigmentation Malformation (AID 2283650). An outline of the steps:
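Endpoint is incidence of abnormal pigmentation at 120 hpf in dechorionated 5D zebrafish exposed singly from 6 hpf at 28C, DMSO vehicle at 0.64%. Embryos dying by 24 or 120 hpf are excluded from scoring.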

Test [20] concerns the target Cellular tumor antigen p53 (Homo sapiens) (UniProt P04637). As to the kind of experiment: TOX21_p53_BLA_p5_ratio: Tox21 HCT-116 p53 Agonism Beta-lactamase Assay, Ratio, Phase 5 (AID 2283599). Put shortly:
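HCT-116 cells carrying a p53-inducible beta-lactamase reporter were seeded at 4000 cells/well and dosed after 5 h with compound in DMSO (217-fold dilution). After 16 h at 37C, CCF4-AM substrate was added for 2 h, and the 460/530 nm emission ratio was scored as gain-of-signal versus DMSO.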

Molecules are shown by their SMILES. “And” between values parts separate entries of the source, which are not always exact repeats. Identical values can stand only once. Inconclusive results are not listed. Some structures have more than one record in an assay (separate samples or runs), and their calls can disagree. The source made the active and inactive calls. The calls were made as follows: active = hit-call score of the fitted dose curve at least 0.9, where 1 is the maximum; inconclusive = response in the unintended direction; inactive = score below 0.9.

Sequence of Cellular tumor antigen p53 (Homo sapiens) (P04637 whole entry, looked up): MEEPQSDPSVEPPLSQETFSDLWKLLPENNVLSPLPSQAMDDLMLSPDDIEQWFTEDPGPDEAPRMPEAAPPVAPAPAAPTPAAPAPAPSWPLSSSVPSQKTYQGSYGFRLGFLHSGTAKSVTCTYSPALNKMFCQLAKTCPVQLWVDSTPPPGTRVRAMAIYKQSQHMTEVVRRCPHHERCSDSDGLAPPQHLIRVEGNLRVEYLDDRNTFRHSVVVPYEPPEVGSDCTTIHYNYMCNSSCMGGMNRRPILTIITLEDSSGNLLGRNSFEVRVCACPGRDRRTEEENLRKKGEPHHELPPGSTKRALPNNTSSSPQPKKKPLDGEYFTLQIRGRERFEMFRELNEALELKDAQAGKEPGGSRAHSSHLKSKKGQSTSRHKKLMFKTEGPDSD

Take `Nc1ccc(-c2ccc(N)cc2)cc1`: the compound was classed as inactive in test [1], in [2], in test [3], in test [4], in test [5] and in test [6]. Besides, the compound was called inactive in test [7], in [8], in [9], in [10], in test [11] and in test [12]. In addition, the call in [13], in test [14], in test [15], in test [16] and in test [17] was inactive.
As for `CO/C=C(/C(=O)OC)c1ccccc1COc1cccc(C(F)(F)F)n1`, the compound was classed as inactive in test [1], in [3] and in test [4]. Also, the AC50 in [2] is 6.17 µM (active); in test [5], 5.53 µM (active); in [7], 4.88 µM (active); in test [8], 6.06 µM (active); in test [9], 3.83 µM (active); in test [10], 2.99 µM (active). In addition, the concentration at half-maximal activity (AC50) in test [11] was 2.66 µM (active); in test [12], 12.7 µM (active); in [13] it was 2.43 µM (active); in test [14], 3.77 µM (active); in test [18] it was 18.1 µM (active); in test [15], 5.66 µM (active). Also, the figures for the AC50 in test [16], in test [19] and in [17] were 9.15 µM (active), 19.7 µM (active) and 9.76 µM (active), respectively.
`ClC(Cl)=C(c1ccc(Cl)cc1)c1ccc(Cl)cc1`: the AC50 in [1] is 58.4 µM (active). For the same compound, the compound was called inactive in test [1], in test [2], in [3], in [4], in test [5] and in [7]. The compound was classed as inactive in test [8], in [9], in [10], in test [11], in test [13] and in [14]. Besides, the call in [15], in [16] and in test [17] was inactive.
Turning to `CC(c1ccc(O)cc1)(c1ccc(O)cc1)c1ccc(O)cc1`, the call in test [1], in test [3], in test [20], in test [4], in test [7] and in test [8] was inactive. The compound was classed as inactive in test [9], in test [10], in test [11], in [12], in test [14] and in test [18]. Besides, the result in [15], in test [16], in test [19] and in test [17] was inactive. The half-maximal activity concentration (AC50) is 78.9 µM (active) in [2] and 80.8 µM (active) in [5].
For the compound `CCOC(=O)C(O)(c1ccc(Cl)cc1)c1ccc(Cl)cc1`, the AC50 in [1] was 22 µM (active); in [2], 55.2 µM (active) and 50.6 µM (active); in [3] it was 59.7 µM (active) and 25.1 µM (active); in test [20] it was 80.1 µM (active) and 66.1 µM (active); in test [4], 81.7 µM (active) and 24.7 µM (active); in [5], 68.6 µM (active) and 60.8 µM (active). For the same compound, the call in test [1], in test [6], in test [7], in [8], in [9] and in [10] was inactive. The compound was classed as inactive in test [11], in [12], in test [13], in test [14], in test [15] and in test [16]. Also, the compound was called inactive in test [19].
Consider `Cc1cc(O)ccc1Cl`, for which the call in test [1], in test [2], in test [3], in [20], in test [4] and in [5] was inactive. Further, the call in [8], in [9], in test [10], in test [11], in test [12] and in [13] was inactive. Also, the call in test [15], in [16], in test [19] and in test [17] was inactive.
As for `c1cc2ccc3cccc4ccc(c1)c2c34`, the compound was classed as inactive in test [1], in test [2], in test [3], in [4], in [5] and in test [6]. Besides, the call in test [7], in [8], in [9], in test [10], in test [12] and in [13] was inactive. For the same compound, the call in [14], in test [16], in test [19] and in [17] was inactive.
